Results taken from PubChem BioAssay (NCATS).
Inconclusive results are not listed. The source made the active and inactive calls. Unless noted, the call rests on the fitted dose curve; in most records, active means well fitted curve in either direction with a large enough effect (not every such curve was filed as active); inconclusive means small, poorly fitted or top-dose-only effect, or another doubt; inactive means flat fitted curve, though single readings scatter.

How the values were obtained:
[1] = AP1 Signaling Pathway (AID 357); conditions: ME-180 AP-1-bla reporter, EGF-induced, beta-lactamase ratio, 5 h; at 17.2 µM (top of the series) unless noted;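 further: ME-180 reporter cells stimulated with EGF at its EC50 level; on the % scale 0 is the no-effect control and ±100 the full control effect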
Outline: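 A ratiometric CCF4 readout (405 nm excitation; 460 and 530 nm emission) quantified AP-1-driven beta-lactamase in ME-180 cells after 5 h with compound and EC50 EGF; AC50 values were derived for activators and inhibitors.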

[2] = Stat Signaling Pathway (AID 446); conditions: ME-180 SIE beta-lactamase reporter, IL-6 stimulated, 5 h; at 17.2 µM (top of the series) unless noted;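 further: ME-180 cervical cancer cells given 40 pM IL-6 alongside compound; SIE-controlled beta-lactamase reporter measured as 460/530 nm FRET emission ratio; on the % scale 0 is the no-effect control and ±100 the full control effect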
Outline: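 Emission at 460 and 530 nm (excitation 405 nm) reports SIE-controlled beta-lactamase in ME-180 cells. Cells received compound with 40 pM IL-6 for 5 hrs at 37 C; data scaled between 300 pM IL-6 and 125 nM JAK-inhibitor controls.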

[3] = molecular target: Glucocorticoid receptor (Homo sapiens) (UniProt P04150); assay: GR-GFP Redistribution (AID 450;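 active means compounds whose dose series gives a full or clear partial fitted curve of increased nuclear translocation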; further: potency means the concentration at half of the fitted maximal effect)
[4] = molecular target: Glucocorticoid receptor (Homo sapiens) (UniProt P04150); assay: GR-EFC Redistribution (AID 451; calls by dose curve; further: potency means the concentration at half of the fitted maximal effect); conditions: CHO-K1 GR-EFC translocation, beta-gal luminescence, 2 h
Outline: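 CHO-K1 cells expressing nuclear EA and GR-ED fragments of b-gal; compounds titrated up to 46 uM final, 2 h at 37 C. GR nuclear translocation read as complemented b-gal luminescence after 1 h RT detection.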

[5] = molecular target: Mitogen-activated protein kinase 10 (Mus musculus) (UniProt Q61831); assay: JNK3 AlphaScreen Assay (AID 530);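 further: kinase came from lysate of stimulated human HepG2 cells; signal reports phosphorylation of biotinylated GST-cJun 1-79 at Ser73 with 10 µM ATP; on the % scale 0 is the no-effect control and ±100 the full control effect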
Outline: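 Activity was read by AlphaScreen after JNK3-containing HepG2 lysate (cytokine pre-activated) phosphorylated biotinylated GST-cJun with 10 uM ATP at room temperature. Phospho-Ser73 cJun antibody with Protein-A acceptor beads provided detection.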

[6] = molecular target: Cytochrome P450 3A4 (Homo sapiens) (UniProt P08684); assay: qHTS Assay for Activators of Cytochrome P450 3A4 (AID 885; active means well fitted curve in the direction sought with a large enough effect; an effect the other way counts as inactive or inconclusive; further: nearly all actives have a fitted effect of over 65% in size)
Outline: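 Activators are scored by enhanced luminescence from CYP3A4 conversion of luciferin-PPXE (25uM, equal to KM) to luciferin, after 60 min at RT with an NADPH-regenerating system.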

[7] = molecular target: Ubiquitin carboxyl-terminal hydrolase 1 (Homo sapiens) (UniProt O94782); assay: Inhibitors of USP1/UAF1: Pilot qHTS (AID 504865; active means well fitted curve in the direction sought with a large enough effect; an effect the other way counts as inactive or inconclusive;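 further: rhodamine fluorescence freed from ubiquitin-rhodamine substrate followed over time; top concentration of the series differs between compounds; on the % scale 0 is the no-effect control and ±100 the full control effect; nearly all actives have a fitted effect of over 35% in size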)
Outline: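 Enzyme-free wells gave the negative control, while test wells held 1nM USP1/UAF1 preincubated with compound for 15 min at room temperature. Ub-Rho at 150nM final started the reaction, and fluorescence at 480/540 nm was recorded kinetically.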

[8] = molecular target: 3',5'-cyclic-AMP phosphodiesterase 4B (Homo sapiens) (UniProt Q07343); assay: qHTS Assay for Inhibitors of PDE-IV (AID 607; active means well fitted activation curve with a large enough effect in the main read-out, with a control signal flat, not every such curve was filed as active; further: % of control where 0% means no effect)
Outline: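 The readout is membrane depolarisation from a cAMP-sensing CNG channel, detected with a potential dye at ex 535/em 590. Cells were HEK293-derived (endogenous PDE-IV) at 1000 cells/well, titrated up to 22.9 uM final.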

[9] = qHTS Assay for Identification of Small Molecule Agonists for Hypoxia Response Element Signaling Pathway (AID 914; active means well fitted activation curve with a large enough effect in the signal ratio, with a control signal flat, not every such curve was filed as active; the % refers to the signal ratio; further: % of control where 0% means no effect); conditions: ME-180 HRE-bla reporter, beta-lactamase ratio, CoCl2, 17 h; activation: active compounds read high
Outline: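 ME-180 cells carrying an HRE-driven beta-lactamase reporter were treated with compounds in a titration series plus an EC50 level of CoCl2 for 17 h at 37 degrees Celsius; CCF4 readout as the 460nm/530nm ratio gave AC50 values.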

[10] = molecular target: Guanine nucleotide-binding protein G(i) subunit alpha-1 (Homo sapiens) (UniProt P63096); assay: qHTS Assay for Inhibitors of RGS12 GoLoco Motif Activity (Green Fluorophore) (AID 879; active means well fitted curve in the direction sought with a large enough effect; an effect the other way counts as inactive or inconclusive;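 further: 0% = labeled peptide with Gαi1 and full inhibition = labeled peptide alone without protein; negative values mean loss of peptide binding seen as reduced polarization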)
Outline: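 A drop in FITC polarization marked displacement of the FITC-tagged RGS12 GoLoco peptide (10 nM) from Gαi1 (50 nM). Compounds were incubated 10 min at room temperature in Tris pH 7.5 buffer containing 150 mM NaCl, 0.1 mM GDP and 0.05% NP40; unlabeled peptide titration served as control.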

[11] = molecular target: Pyruvate kinase (Leishmania mexicana) (UniProt Q27686); assay: qHTS Validation Assay for Inhibitors of Leishmania Mexicana Pyruvate Kinase (AID 945; active means well fitted curve in the direction sought with a large enough effect; an effect the other way counts as inactive or inconclusive;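 further: 0% = DMSO only neutral control wells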)
Outline: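 LmPYK E451W 0.2 nM; 0.5 mM PEP, 0.1 mM ADP, 7 mM MgCl2, 50 mM KCl, imidazole pH 7.2, 0.01% Tween 20, 0.05% BSA; 1 h RT; PKLight luminescence; DMSO-normalized.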

[12] = molecular target: Pyruvate kinase PKM (Homo sapiens) (UniProt P14618); assay: qHTS Assay for Activators of Human Muscle Pyruvate Kinase (AID 954; active means well fitted curve in the direction sought with a large enough effect, not every such curve was filed as active;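 further: 0% = uninhibited enzyme and -100% = no enzyme or full thiadiazolimine inhibition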)
Outline: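 PKM2, human, >95% pure, 0.1 nM; PEP 0.5 mM (Km), ADP 0.1 mM; 50 mM imidazole pH 7.2, 50 mM KCl, 0.01% Tween 20, 0.05% BSA; 1 h RT; luciferase luminescence readout.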

[13] = molecular target: Alpha-galactosidase A (Homo sapiens) (UniProt P06280); assay: Counterscreen for Glucocerebrosidase Inhibitors: qHTS Assay for Human alpha-Galactosidase at pH 4.5 (AID 992; active means well fitted curve in the direction sought with a large enough effect; an effect the other way counts as inactive or inconclusive; further: 0% is about no effect)
Outline: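 Fluorogenic 4-MU alpha-D-galactoside (80 uM) hydrolysis, 2 nM enzyme, pH 4.5 citrate buffer + 0.005% Tween-20; 20 min RT; NaOH/glycine pH 10 stop; Ex365/Em440. Compounds titrated 0.7 nM–77 uM; Hill-equation AC50.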

[14] = molecular target: alpha-glucosidase (Oryza sativa, rice) (UniProt Q653V4); assay: Counterscreen for Glucocerebrosidase Inhibitors: qHTS Assay for Rice alpha-Glucosidase at pH 5.0 (AID 997; active means well fitted curve in the direction sought with a large enough effect; an effect the other way counts as inactive or inconclusive;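 further: 0% = full activity with enzyme and -100% = basal without enzyme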)
Outline: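 Endpoint fluorogenic assay at pH 5.0: compounds (0.7 nM to 77 uM) titrated against 4 nM rice enzyme and 400 uM 4-MU-alpha-glucoside for 20 min at room temperature; NaOH/glycine stop, read ex 365/em 440 nm, Hill-fitted AC50.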

[15] = qHTS Assay for Identification of Small Molecule Antagonists for NFkB Signaling Pathway (AID 895; active means well fitted inhibition curve with a large enough effect in the signal ratio, with a control signal flat, not every such curve was filed as active; the % refers to the signal ratio; further: on the % scale 0 is the no-effect control and ±100 the full control effect)
Outline: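 ME-180 NFkB-bla cells (beta-lactamase under NFkB response element), plated overnight, treated with compound then 10 pM TNF alpha (about EC50) for 5 hrs at 37 C. LiveBLAzer FRET read at 460/530 nm emission, 405 nm excitation.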

[16] = qHTS Assay for Identification of Small Molecule Agonists for Thrombopoietin (TPO) Signaling Pathway (AID 917; active means well fitted curve in the direction sought with a large enough effect; an effect the other way counts as inactive or inconclusive; further: on the % scale 0 is the no-effect control and ±100 the full control effect)
Outline: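 Human TPO receptor–transfected Ba/F3 cells (murine, IL-3-dependent) in IL-3-deficient medium; compounds plus TPO at EC50, 26 pM final; 24 hrs, 37 C; GpIIb-luciferase luminescence after 10 min RT detection.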

Glucocorticoid receptor (Homo sapiens), sequence (P04150 whole entry, looked up, the tested form may be a part): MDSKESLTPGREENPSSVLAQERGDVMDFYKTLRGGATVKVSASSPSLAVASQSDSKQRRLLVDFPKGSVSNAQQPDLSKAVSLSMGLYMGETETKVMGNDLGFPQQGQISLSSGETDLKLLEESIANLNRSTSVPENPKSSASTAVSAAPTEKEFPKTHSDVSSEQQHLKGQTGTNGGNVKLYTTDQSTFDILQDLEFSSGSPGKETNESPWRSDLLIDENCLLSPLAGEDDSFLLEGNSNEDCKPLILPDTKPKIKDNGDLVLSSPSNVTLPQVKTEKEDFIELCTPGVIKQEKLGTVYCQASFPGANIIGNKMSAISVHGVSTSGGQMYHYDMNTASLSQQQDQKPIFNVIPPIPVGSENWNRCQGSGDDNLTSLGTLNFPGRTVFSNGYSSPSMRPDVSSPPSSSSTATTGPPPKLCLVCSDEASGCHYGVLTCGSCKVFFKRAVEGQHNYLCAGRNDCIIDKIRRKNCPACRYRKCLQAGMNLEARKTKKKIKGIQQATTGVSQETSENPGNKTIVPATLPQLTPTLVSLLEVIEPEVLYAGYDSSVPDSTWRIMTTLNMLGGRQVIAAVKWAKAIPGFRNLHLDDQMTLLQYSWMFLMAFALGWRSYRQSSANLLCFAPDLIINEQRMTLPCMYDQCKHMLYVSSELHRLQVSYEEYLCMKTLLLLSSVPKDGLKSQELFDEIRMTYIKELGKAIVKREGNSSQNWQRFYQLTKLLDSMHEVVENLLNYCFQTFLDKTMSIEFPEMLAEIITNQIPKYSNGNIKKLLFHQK
3',5'-cyclic-AMP phosphodiesterase 4B (Homo sapiens), sequence (Q07343 whole entry, looked up): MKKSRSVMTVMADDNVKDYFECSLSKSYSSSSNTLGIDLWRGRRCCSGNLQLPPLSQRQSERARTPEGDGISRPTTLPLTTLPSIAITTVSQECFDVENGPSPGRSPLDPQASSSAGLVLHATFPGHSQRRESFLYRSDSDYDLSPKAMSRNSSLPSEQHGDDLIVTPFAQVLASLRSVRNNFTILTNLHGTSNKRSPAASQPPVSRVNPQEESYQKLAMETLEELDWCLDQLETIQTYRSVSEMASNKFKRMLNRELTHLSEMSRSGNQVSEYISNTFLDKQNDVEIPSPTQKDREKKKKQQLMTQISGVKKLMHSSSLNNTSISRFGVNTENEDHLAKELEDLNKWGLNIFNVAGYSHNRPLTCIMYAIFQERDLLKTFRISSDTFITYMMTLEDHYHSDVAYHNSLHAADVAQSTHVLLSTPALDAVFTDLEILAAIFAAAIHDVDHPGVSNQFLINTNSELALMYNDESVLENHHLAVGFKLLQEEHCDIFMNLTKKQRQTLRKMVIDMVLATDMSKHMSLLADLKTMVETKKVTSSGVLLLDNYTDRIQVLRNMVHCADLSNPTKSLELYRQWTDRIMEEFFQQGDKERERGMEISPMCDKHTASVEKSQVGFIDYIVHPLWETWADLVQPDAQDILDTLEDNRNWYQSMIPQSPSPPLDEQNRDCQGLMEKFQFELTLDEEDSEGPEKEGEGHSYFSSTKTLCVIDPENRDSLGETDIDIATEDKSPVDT
Pyruvate kinase (Leishmania mexicana), sequence (Q27686 2-499 E452W): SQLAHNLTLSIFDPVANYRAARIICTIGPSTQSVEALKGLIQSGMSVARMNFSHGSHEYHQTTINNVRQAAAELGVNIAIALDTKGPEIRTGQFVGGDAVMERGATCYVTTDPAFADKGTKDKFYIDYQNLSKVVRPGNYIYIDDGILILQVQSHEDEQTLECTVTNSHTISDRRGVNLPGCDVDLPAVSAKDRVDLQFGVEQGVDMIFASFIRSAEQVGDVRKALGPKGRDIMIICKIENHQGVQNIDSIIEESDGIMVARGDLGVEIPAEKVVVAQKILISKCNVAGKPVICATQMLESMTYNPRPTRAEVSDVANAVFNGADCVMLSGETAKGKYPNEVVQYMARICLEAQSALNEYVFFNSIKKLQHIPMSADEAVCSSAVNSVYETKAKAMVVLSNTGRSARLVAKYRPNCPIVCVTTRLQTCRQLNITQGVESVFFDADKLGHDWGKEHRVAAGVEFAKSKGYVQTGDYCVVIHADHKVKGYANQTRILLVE
Pyruvate kinase PKM (Homo sapiens), sequence (P14618 whole entry, looked up): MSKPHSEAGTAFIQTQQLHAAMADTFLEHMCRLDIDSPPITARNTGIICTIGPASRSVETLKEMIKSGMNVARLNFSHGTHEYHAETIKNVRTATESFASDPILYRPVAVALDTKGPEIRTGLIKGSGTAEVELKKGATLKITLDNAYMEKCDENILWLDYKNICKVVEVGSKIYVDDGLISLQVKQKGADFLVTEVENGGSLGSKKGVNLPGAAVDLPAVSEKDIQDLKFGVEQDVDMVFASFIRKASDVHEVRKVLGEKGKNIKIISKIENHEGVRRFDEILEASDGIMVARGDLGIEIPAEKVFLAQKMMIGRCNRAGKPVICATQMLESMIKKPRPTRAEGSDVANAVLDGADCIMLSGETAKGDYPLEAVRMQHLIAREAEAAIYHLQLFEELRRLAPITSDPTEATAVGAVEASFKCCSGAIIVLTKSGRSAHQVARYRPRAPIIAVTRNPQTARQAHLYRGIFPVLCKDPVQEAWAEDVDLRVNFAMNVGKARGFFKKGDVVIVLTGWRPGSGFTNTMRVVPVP
Alpha-galactosidase A (Homo sapiens), sequence (P06280 whole entry, looked up): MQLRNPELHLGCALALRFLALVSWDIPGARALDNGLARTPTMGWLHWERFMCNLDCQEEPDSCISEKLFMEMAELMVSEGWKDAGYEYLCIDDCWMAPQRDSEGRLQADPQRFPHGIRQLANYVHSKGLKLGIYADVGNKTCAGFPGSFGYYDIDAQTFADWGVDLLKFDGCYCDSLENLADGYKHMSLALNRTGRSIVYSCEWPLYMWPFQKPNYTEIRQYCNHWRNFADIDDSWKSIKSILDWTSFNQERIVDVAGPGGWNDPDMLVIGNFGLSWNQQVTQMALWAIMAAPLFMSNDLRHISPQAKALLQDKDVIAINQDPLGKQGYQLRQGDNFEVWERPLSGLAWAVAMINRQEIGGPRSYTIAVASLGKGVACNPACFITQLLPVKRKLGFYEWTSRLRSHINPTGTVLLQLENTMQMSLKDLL
Guanine nucleotide-binding protein G(i) subunit alpha-1 (Homo sapiens), sequence (P63096 whole entry, looked up): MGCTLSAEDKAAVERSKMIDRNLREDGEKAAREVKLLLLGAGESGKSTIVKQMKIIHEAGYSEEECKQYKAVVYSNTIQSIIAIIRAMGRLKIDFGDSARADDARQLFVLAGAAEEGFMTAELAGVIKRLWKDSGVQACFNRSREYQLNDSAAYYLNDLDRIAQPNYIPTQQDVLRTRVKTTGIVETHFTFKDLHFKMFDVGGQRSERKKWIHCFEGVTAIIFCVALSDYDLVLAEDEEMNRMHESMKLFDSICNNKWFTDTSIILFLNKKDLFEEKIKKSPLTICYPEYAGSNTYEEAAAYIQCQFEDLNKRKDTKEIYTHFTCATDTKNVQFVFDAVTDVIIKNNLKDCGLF
Cytochrome P450 3A4 (Homo sapiens), sequence (P08684 whole entry, looked up): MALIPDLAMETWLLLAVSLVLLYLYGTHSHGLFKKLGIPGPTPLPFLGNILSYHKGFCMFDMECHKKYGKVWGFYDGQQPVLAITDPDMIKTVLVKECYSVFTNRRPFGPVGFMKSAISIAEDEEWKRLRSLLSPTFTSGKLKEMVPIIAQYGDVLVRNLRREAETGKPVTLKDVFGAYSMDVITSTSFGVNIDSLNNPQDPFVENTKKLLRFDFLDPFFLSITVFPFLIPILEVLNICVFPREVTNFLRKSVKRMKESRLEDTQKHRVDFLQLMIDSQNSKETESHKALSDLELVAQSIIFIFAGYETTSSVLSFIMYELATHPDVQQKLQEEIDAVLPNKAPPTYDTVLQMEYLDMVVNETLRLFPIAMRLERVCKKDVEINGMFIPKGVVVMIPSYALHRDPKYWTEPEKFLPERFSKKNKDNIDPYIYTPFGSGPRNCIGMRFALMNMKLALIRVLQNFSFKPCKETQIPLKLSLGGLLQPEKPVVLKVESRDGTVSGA
Ubiquitin carboxyl-terminal hydrolase 1 (Homo sapiens), sequence (O94782 whole entry, looked up): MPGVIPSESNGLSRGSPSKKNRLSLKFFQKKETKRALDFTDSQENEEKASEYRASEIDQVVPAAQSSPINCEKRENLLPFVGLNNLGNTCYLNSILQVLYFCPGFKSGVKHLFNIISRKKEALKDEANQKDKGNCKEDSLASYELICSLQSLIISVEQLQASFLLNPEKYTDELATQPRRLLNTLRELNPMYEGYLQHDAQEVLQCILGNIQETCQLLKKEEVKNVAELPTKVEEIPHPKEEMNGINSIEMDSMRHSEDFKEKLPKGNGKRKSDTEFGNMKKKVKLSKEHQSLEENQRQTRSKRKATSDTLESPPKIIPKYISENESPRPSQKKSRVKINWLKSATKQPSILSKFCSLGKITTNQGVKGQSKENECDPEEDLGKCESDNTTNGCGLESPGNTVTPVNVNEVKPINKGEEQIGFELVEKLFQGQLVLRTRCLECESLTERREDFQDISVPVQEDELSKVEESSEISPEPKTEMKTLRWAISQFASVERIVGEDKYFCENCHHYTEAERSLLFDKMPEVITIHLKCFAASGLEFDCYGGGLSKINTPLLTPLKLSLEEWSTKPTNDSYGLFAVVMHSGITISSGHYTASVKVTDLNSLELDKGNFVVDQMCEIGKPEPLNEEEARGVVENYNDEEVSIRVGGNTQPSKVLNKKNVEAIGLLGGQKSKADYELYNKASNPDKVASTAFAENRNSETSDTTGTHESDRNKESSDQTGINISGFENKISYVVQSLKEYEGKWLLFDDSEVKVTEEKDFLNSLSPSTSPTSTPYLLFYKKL

CCCCCCCCN[C@@H](C)[C@H](O)c1ccc(SC(C)C)cc1
inactive: activity change, negative = inhibition [1] 0.133% | activity, negative = inhibition [2] 7.39% | Potency [3] > 20.6 µM | Potency [4] > 20.6 µM | Potency [5] | Potency [6] | Potency [7]

C[N+](C)(C)CCN(Cc1cccs1)c1ccccn1
inactive: activity change, negative = inhibition [1] -6.68% [at 7.69 µM] | activity, negative = inhibition [2] -4.68% [at 7.69 µM] | Potency [3] > 46 µM | Potency [4] > 9.22 µM | activity change, negative = inhibition [5] 0.454% [at 11.4 µM] | Potency [8] | activation [9] 3.56%

CC1(C)Cc2c(C#N)c(SCCOc3ccccc3)nc(N3CCOCC3)c2CO1
inactive: activity change, negative = inhibition [1] -5.93% | activity, negative = inhibition [2] -22.3% | Potency [3] > 20.6 µM

CCN1CCN(c2nc3c(C)cccn3c(=O)c2/C=C(\C#N)S(=O)(=O)c2ccccc2)CC1
inactive: activity change, negative = inhibition [1] -5.82% | activity, negative = inhibition [2] -5.71% | Potency [3] > 20.6 µM

Cc1nc(N2CCN(Cc3ccccc3)CC2)c(C#N)c2c1COC(C)(C)C2
inactive: activity change, negative = inhibition [1] -29.1% | activity, negative = inhibition [2] -15.6% | Potency [3] > 20.6 µM

c1ccc2c(c1)CCOC2CNCCCN1CCCCC1 (configuration not stated)
inactive: activity change, negative = inhibition [1] -0.837% | activity, negative = inhibition [2] 2.31% | Potency [3] > 20.6 µM

CCOC(=O)C1=C(C)NC(C)=C(C(=O)OC)[C@H]1c1cccc(Cl)c1Cl
inactive: activity change, negative = inhibition [1] -9.86% [at 38 µM] | activity, negative = inhibition [2] -0.0099% [at 38 µM] | Potency [3] > 46 µM | Potency [4] > 46 µM | Potency [5] | Potency [8] | outcome [10] | Potency [11] | outcome [12] | outcome [13] | outcome [14]

Cc1ccc(N2C(=O)CC(N(O)C3CC(=O)N(c4ccc(C)cc4)C3=O)C2=O)cc1 (configuration not stated)
inactive: activity change, negative = inhibition [1] -20.5% | activity, negative = inhibition [2] -25.3% | Potency [3] > 20.6 µM

CC(=O)O[C@@H]1[C@H]([N+]2(C)CCCCC2)C[C@@H]2[C@@H]3CC[C@@H]4C[C@@H](OC(C)=O)[C@H]([N+]5(C)CCCCC5)C[C@@]4(C)[C@H]3CC[C@]21C
inactive: activity change, negative = inhibition [1] 13.6% [at 38 µM] | activity, negative = inhibition [2] 18.1% [at 38 µM] | Potency [3] > 46 µM | Potency [4] > 46 µM | Potency [5] | Potency [8] | outcome [10] | Potency [15] | Potency [16] | Potency [11] | outcome [12] | outcome [13] | outcome [14]

Cc1cc(=O)oc2c(CN3CCC(C)CC3)c(O)c(Cl)cc12
inactive: activity change, negative = inhibition [1] 22.4% | activity, negative = inhibition [2] 7.86% | Potency [3] > 20.6 µM

COc1ccc(N2CCN(c3oc(COc4ccc(Cl)cc4)nc3C#N)CC2)cc1
inactive: activity change, negative = inhibition [1] -27.6% | activity, negative = inhibition [2] 11.6% | Potency [3] > 20.6 µM

C=CCOc1nc2c(c(=O)n(C)c(=O)n2C)n1Cc1c(Cl)cccc1Cl
inactive: activity change, negative = inhibition [1] 0.413% | activity, negative = inhibition [2] 3.61% | Potency [3] > 20.6 µM

COc1ccc(Nc2oc(-c3cccs3)nc2C#N)cc1
inactive: activity change, negative = inhibition [1] -23.7% | activity, negative = inhibition [2] -1.34% | Potency [3] > 20.6 µM

O=c1cc(-c2ccco2)nc(-c2cccs2)o1
inactive: activity change, negative = inhibition [1] 6.68% | activity, negative = inhibition [2] 8.1% | Potency [3] > 20.6 µM

COc1cccc(/C(O)=C2/C(=O)C(=O)N(CCCN(C)C)C2c2cccc(Cl)c2)c1 (configuration not stated)
inactive: activity change, negative = inhibition [1] 5.09% | activity, negative = inhibition [2] 5.04% | Potency [3] > 20.6 µM | activation [9] 9.88%
